The values that follow come from PubChem BioAssay (NCI).

Each structure is given as a SMILES string. About 83,000 compounds went through this panel and 20% of them were active in at least one assay; those are over-represented in the sample as a whole.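 A percent growth of 40 corresponds to 60% growth inhibition; 0 means no net growth; -100 means all cells died. Active threshold: below 10.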 Unmarked numbers belong to inactive results. Active and inactive are the calls of the source.

This assay has as its system OVCAR-3 ovarian. The assay can be described thus: NCI-60 one-dose screen, 48 h (100 = growth as untreated, 0 = no growth, -100 = all killed). The note with it: 10 µM. As to the method: Growth inhibition of the OVCAR-3 human tumor cell line is measured as a screen for anti-cancer activity. Cells are grown in 96 well plates and exposed to the test compound for 48 hours. Compounds are tested at a single concentration, which is 10^-5 M for most compounds. The reported endpoint is percent growth (GI% or GIPRCNT), where numbers from 0 - 100% represent growth inhibition, and numbers from -100% - 0 represent cell death. For example, a value of 40 represents 60% growth inhibition. A value of 0 means no net growth occurred over the course of the experiment. A value of -40 indicates 40% of cells at the beginning of the experiment died by the end of the experiment. A value of -100 means all cells are dead at the end of the experiment.
NCI-60 Human Tumor Cell Lines Screen was performed using the standard one-dose NCI protocol, which is described in more detail at https://dtp.cancer.gov/discovery_development/nci-60/default.htm.
Compounds with GIPRCNT values below 10 were considered active. Activity score was based on GIPRCNT using the following formula: […]
Score is 0 for GIPRCNT values of 100 or above, 50 for GIPRCNT values of 0, and 100 for GIPRCNT values of -100.
Consider `NS(=O)(=O)c1ccc(NC(=O)CSc2ccc(-c3ccc(Cl)cc3)nn2)c(Br)c1`, for which the growth was 7.69% (active).
Under `S=c1nc(-c2ccccc2)cc(-c2cc3ccccc3nc2Cl)[nH]1` stands 76.7%.
`COc1ccccc1[C@H]1C(C(=O)c2ccc(Cl)cc2)C2(N[C@@H]1c1ccccc1)C(=O)Nc1ccccc12` (stereo not given in full): the growth was -42.7% (active).
Take `Cn1cc(/C=N/Nc2ccnc3cc(Cl)ccc23)c2ccccc21`: the growth was -89.8% (active).
Under `CN1CCN(c2ccc(C(=O)/C=C/c3ccc(C#N)cc3)cc2)CC1` stands 79.9%; under `COc1ccc(-c2ccc(/C=N/NC(=O)c3[nH]c4ccc(Br)cc4c3-c3ccccc3)o2)cc1`, 21.1%.
Take `COc1cc(/C=C/C(=O)c2ccc(NC(=O)CSc3nnc(-c4c[nH]c5ccccc45)n3-c3ccccc3)cc2)cc(OC)c1OC`: the growth was 66%.
Regarding `CC(C)Sc1nc(NC2CC2)c(C#N)c(-c2ccccc2)n1`, the growth is 86.5%.
To `CC(=O)Oc1ccccc1C(=O)Oc1ccc(C(=O)/C=C/c2ccncc2)cc1` belongs 19.5%.
For the molecule `Cc1ccc(CSc2nc(-c3ccc(F)cc3)c(C#N)c(=O)[nH]2)cc1`, the growth was 102%.
For `CCOP(=O)(OCC)O[C@H]1CC[C@]2(C)[C@H]3CC[C@@H]4[C@@H]([C@](C)(O)CCC=C(C)C)CC[C@@]4(C)[C@]3(C)CC[C@H]2C1(C)C`, the growth was 11.1%.
Under `Cc1ccc(-c2ccc(SCC(=O)Nc3ccc(S(N)(=O)=O)cc3Br)nn2)cc1` stands -63.8% (active).
As for `COc1ccc2c3nc4cc(C)c(C)cc4nc3n(CCN(C)C)c2c1`, the growth was -47.1% (active).
As for `COc1ccc(CN2[C@H](C(=O)NCc3ccc(C(=O)NO)cc3)Cc3c([nH]c4ccccc34)[C@H]2C2CC2)cc1`, the growth was 48.7%.
For `Cc1cc(C)nc(NS(=O)(=O)c2ccc(N/C(N)=N/c3nccc(-c4cccs4)n3)cc2)n1`, the growth is 107%.
Under `COc1ccc(-c2nc(Nc3ccccc3S(N)(=O)=O)c3ccccc3n2)cc1` stands -20.6% (active).
To `CC1=N/C(=C\c2ccc(N(C)C)cc2)C(=O)N1CCc1ccc(S(N)(=O)=O)cc1` belongs 109%; to `CN1CCO/C1=C(/NC(=O)c1ccc(Cl)cc1)[P+](c1ccccc1)(c1ccccc1)c1ccccc1`, 64.1%; to `O=C(NO)c1ccc(CNC(=O)[C@H]2Cc3c([nH]c4ccccc34)[C@H](c3ccccc3)N2)cc1`, 22.7%.
In the case of `O=C(CNc1nc(-c2ccccc2)cs1)Nc1cccc([N+](=O)[O-])c1`, the growth was -44.6% (active).
On to `COc1ccc2[nH]c(O)c(N=NC(=O)COc3ccc(NC(=O)Nc4ccc(Cl)c(Cl)c4)cc3)c2c1`, for which the growth was -44.5% (active).
As for `COc1cc2c3c(n(CCCn4ccnc4)c(=O)c2cc1OC)-c1nc2c(cc1C3=O)OCO2`, the growth was 48.5%.
As for `O=c1c2ccccc2nc(COc2ccccc2)n1/N=C/c1ccc(N2CCCC2)cc1`, the growth was 105%.
To `O=C(Nc1ccc(F)c(Cl)c1)c1cc(-c2ccc(F)cc2F)ccc1O` belongs 9.88% (active); to `CC(=O)Nc1ccc(-c2cn(-c3cccc(C(=O)Nc4ccc(F)c(C(F)(F)F)c4)c3)nn2)cn1`, 24.9%; to `Cc1ccc(-c2nc(Nc3ccc(C)c(S(N)(=O)=O)c3)c3ccccc3n2)cc1`, 57%.
To `O=C1N/C(=N\c2nccs2)S/C1=C\c1cccs1` belongs 44.2%.
Regarding `O=c1oc2ccc(-c3ccc(F)cc3F)cc2c(=O)n1-c1ccc(F)cc1`, the growth is 3.4% (active).
For the molecule `Cc1ccc(/C=C/C(=O)c2ccc(NC(=O)CSc3nnc(-c4c[nH]c5ccccc45)n3-c3ccccc3)cc2)cc1`, the growth is 83.2%.
To `CN1CCc2c(sc3ncnc(N/N=C/c4cn(-c5ccccc5)nc4-c4ccc(Cl)cc4)c23)C1` belongs -17.2% (active); to `COc1ccc(/C=C/C(=O)c2ccc(NC(=O)CN3C(=O)NC(C)(c4ccccc4)C3=O)cc2)cc1` (stereo not given), 78.2%.
As to `Cc1cccc2cc(-c3cc(-c4ccccc4)nc(=S)[nH]3)c(Cl)nc12`, the growth is 107%.
To `Cc1ccc(-c2nc3ccc(C(=O)N=Nc4c(O)[nH]c5ccc(Br)cc45)cc3[nH]2)cc1` belongs 49.4%; to `O=c1c2ccccc2nc(COc2ccccc2)n1/N=C/c1ccc(F)cc1`, 114%; to `CC1(C)CC[C@]2(C(=O)NCCCNCCCCNCCCN)CC[C@]3(C)C(=CC[C@@H]4[C@@]5(C)Cc6c([nH]c7ccccc67)C(C)(C)[C@@H]5CC[C@]43C)[C@H]2C1`, 118%.
In the case of `O=C(/C=C/Nc1ccccc1)c1ccc2c(c1)Nc1ccccc1S2`, the growth was 91.1%.
For the molecule `O=C(Nc1ccc(OCC(=O)c2ccccc2)cc1)Nc1ccc(Cl)c(C(F)(F)F)c1`, the growth was 23.8%.
Take `C#CCNC(=O)CCC(=O)OC[C@]12CC[C@@H](C(=C)C)[C@@H]1C1CC[C@@H]3[C@@]4(C)CCCNC(C)(C)[C@@H]4CC[C@@]3(C)[C@]1(C)CC2` (stereo not given in full): the growth was -71% (active).
Under `CN1CCN(c2ccc(Nc3nc(NCCCNC(=O)c4ccccc4)c4sccc4n3)cc2)CC1` stands 78.5%; under `CN1C(=O)/C(=C/c2nccs2)SC1=S`, 114%.
